Results: PubChem BioAssay
Values without a mark were called inactive. How the calls were made is not given here.

Each compound was assayed against Pantothenate synthetase (Mycobacterium tuberculosis (strain ATCC 25618 / H37Rv)) (UniProt P9WIL5) (assay: Recombinant Mtb pantothenate synthetase (PanC) inhibitors, coupled enzyme, confirmatory (AID 375;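 further: 0% = full reaction with vehicle and 100% = no enzyme background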)). Settings: coupled enzyme assay; at 10 µM, stronger effect = higher value.
Chain of Pantothenate synthetase (Mycobacterium tuberculosis (strain ATCC 25618 / H37Rv)) (P9WIL5 whole entry, looked up): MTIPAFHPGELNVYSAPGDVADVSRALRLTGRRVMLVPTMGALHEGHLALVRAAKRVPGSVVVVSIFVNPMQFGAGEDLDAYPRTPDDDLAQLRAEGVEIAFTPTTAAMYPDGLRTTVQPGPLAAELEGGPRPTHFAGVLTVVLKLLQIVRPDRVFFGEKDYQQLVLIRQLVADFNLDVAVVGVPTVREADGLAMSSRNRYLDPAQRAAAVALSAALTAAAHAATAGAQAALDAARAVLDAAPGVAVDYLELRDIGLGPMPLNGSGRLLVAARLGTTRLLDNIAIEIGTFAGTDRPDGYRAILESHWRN

| SMILES | inhibition |
| --- | --- |
| Cc1cc(C)cc(NC(=O)C2CCCN(S(=O)(=O)c3cnc[nH]3)C2)c1 (stereo unspecified) | 0% |
| Cc1c(NC(=O)C2CCCNC2=O)c(=O)n(-c2ccccc2)n1C (stereo unspecified) | 0% |
| CC(=O)N1CCc2cc(Br)cc(S(=O)(=O)NCCCN3CCCC(C)C3)c21 (stereo unspecified) | 2% |
| COc1ccc(-c2noc(-c3ccccc3C(=O)Nc3cccnc3)n2)cc1 | 0% |
| CCCCOc1ccc(S(=O)(=O)n2c(C)nc3ccccc32)cc1 | 0% |
| CC(C(=O)OCn1nnc2ccccc2c1=O)N1C(=O)c2ccccc2C1=O (stereo unspecified) | 0% |
| COc1ccccc1C1C(C(C)=O)=C(O)C(=O)N1CCc1ccccc1 (stereo unspecified) | 8% |
| CC(=O)Nc1ccc(S(=O)(=O)N(CC(=O)O)Cc2ccccc2)cc1 | 7% |
| CCn1c(SCC(N)=O)nnc1-c1ccc(S(=O)(=O)N2CCN(C)CC2)cc1 | 0% |
| N#Cc1c2n(c(=S)n(-c3ccccn3)c1=O)CCCCC2 | 2% |
| C=CCSc1nnc2n(CCc3ccccc3)c(=O)c3c4c(sc3n12)COC(C)(C)C4 | 0% |
| CC(=O)N1C(=O)C2(C(C#N)=C(N)Oc3cc(C)oc(=O)c32)c2ccccc21 (stereo unspecified) | 0% |
| O=C(C1CCCO1)N1CCN(S(=O)(=O)c2ccccc2)CC1 (stereo unspecified) | 0% |
| COc1cc(NS(=O)(=O)c2cccc3nsnc23)c(C(=O)O)cc1OC | 0% |
| CN(C(=O)c1ccccc1Cl)c1ccccc1 | 2% |
| COc1ccc(-c2ccc(-c3noc(-c4ccccc4)n3)c(OC)n2)cc1 | 3% |
